Source: PubChem BioAssay (Tox21)
Inconclusive results are not listed. Active and inactive are the calls of the source. Calls come from the whole dose curve.

target: Progesterone receptor (Homo sapiens) (UniProt P06401); assay: qHTS assay to identify small molecule agonists of the progesterone receptor (PR) signaling pathway (AID 1346784); conditions: PR-UAS-bla HEK293T, beta-lactamase FRET ratio, 16 h; series mostly up to 92.4 µM; activation: at the top concentration; note: nearly all actives have a fitted effect of over 30% in size
Sequence (P06401 whole entry, looked up): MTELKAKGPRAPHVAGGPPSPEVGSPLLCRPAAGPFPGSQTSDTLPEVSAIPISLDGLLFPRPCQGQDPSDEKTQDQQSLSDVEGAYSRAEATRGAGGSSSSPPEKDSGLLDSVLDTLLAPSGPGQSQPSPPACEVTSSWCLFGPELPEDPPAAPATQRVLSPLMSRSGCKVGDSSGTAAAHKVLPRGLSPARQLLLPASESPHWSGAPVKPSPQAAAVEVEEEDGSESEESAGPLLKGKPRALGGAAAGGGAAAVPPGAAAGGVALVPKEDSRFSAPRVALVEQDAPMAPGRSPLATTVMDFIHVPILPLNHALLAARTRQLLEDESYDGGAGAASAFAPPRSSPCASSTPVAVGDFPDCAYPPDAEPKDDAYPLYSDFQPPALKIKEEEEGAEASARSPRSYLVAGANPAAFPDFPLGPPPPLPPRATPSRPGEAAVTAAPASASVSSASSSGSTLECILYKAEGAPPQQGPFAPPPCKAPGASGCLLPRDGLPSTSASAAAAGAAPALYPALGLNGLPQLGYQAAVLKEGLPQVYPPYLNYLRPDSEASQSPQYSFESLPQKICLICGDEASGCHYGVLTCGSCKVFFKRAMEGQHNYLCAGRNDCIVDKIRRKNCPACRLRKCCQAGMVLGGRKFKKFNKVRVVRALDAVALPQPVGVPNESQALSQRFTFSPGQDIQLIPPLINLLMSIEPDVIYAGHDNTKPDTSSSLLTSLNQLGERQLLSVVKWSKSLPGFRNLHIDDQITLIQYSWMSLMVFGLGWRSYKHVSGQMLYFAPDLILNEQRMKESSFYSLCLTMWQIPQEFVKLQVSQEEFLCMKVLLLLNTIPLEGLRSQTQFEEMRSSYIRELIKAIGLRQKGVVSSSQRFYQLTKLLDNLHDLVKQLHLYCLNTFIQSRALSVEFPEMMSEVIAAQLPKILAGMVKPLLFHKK
Text: U.S. Tox21 Program National Center for Advancing Translational Sciences [NCATS] NIH Chemical Genomics Center [NCGC] U.S. Environmental Protection Agency [EPA] National Institutes of Environmental Health Sciences [NIEHS] National Toxicology Program [NTP] U.S. Food and Drug Administration [FDA] […] Endocrine disrupting chemicals (EDCs) and their interactions with steroid hormone receptors like PR causes disruption of normal endocrine function. To identify the compounds that activate PR signaling, a PR-UAS-bla GripTite cell line i.e. PR-UAS-bla HEK 293T (Invitrogen, Carlsbad, CA, USA) containing a beta-lactamase reporter gene under the control of an Upstream Activator Sequence (UAS) was used to screen Tox21 10K compound library.
Tox21 Assay Protocol Summary: PR-UAS-bla HEK 293T cells were dispensed at 3,000 cells/5 uL of assay medium containing 2% charcoal stripped FBS per well into black wall/clear-bottom 1536-well plates using a Multidrop Combi (ThermoFisher Scientific, Waltham, MA) dispenser. After the assay plates were incubated at a 37C and 5% CO2 for 6hr, 23 nL of compounds dissolved in DMSO, positive controls or DMSO only was transferred to the assay plate by a Pintool station (Kalypsys, San Diego, CA). The plates were incubated at 37C and 5% CO2 for 16hr. Then 1 uL of LiveBLAzer B/G FRET substrate was added using a BioRAPTR FRD (Flying Reagent Dispenser, Aurora Discovery, San Diego, CA). After the plates were incubated at room temperature for 2 hours, fluorescence intensity was measured by an Envision plate reader (PerkinElmer, Shelton, CT).
% is set by controls: 0 for no effect and ±100 for the full control effect.

Q: For `CCBr`, which “activation” value is on record?
A: The value was 0.235% (inactive).

Q: `O=C(NC(=O)c1c(F)cccc1F)Nc1cc(Cl)c(Oc2ncc(C(F)(F)F)cc2Cl)c(Cl)c1` was tested. Which “activation” value did it give?
A: The value was 2.57% (inactive).

Q: For `O=S1(=O)OC(c2cc(Br)c(O)c(Br)c2)(c2cc(Br)c(O)c(Br)c2)c2ccccc21`, which “activation” value is on record?
A: The value was 5.54% (inactive).

Q: For `CC(C)(OO)c1ccccc1`, which “activation” value is on record?
A: The value was -0.484% (inactive).

Q: With `O=S(=O)(Cl)c1ccccc1` as the molecule, how does the “activation” value read?
A: Its value is 0.476% (inactive).

Q: For `CCC(Br)(CC)C(=O)NC(N)=O`, which “activation” value is on record?
A: Its value is 0.46% (inactive).

Q: With `C=CCCl` as the molecule, how does the “activation” value read?
A: The value was -0.78% (inactive).

Q: Which “activation” value does the source give for `NNC(=O)c1cccnc1` here?
A: The value was -1.24% (inactive).

Q: For `O=C(O)CC(Cl)C(=O)O` (stereo not given), which “activation” value is on record?
A: The value was -1.16% (inactive).

Q: For `NCC(CC(=O)O)c1ccc(Cl)cc1` (stereo not given), which activation is on record?
A: The activation was 1.24% [at 0.349 µM] (inactive).

Q: With `CCOP(=S)(OCC)Oc1cc(Cl)c(Br)cc1Cl` as the molecule, how does the “activation” value read?
A: The value was 11.7% (inactive).

Q: Which “activation” value does the source give for `Cl/C=C\C[N+]12CN3CN(CN(C3)C1)C2` here?
A: The value was -0.145% (inactive).

Q: For `O=C(O)COc1ccc(Cl)cc1`, which “activation” value is on record?
A: The value was -1.27% (inactive).

Q: How did the “activation” value turn out when `COC(C)(C)CCC[C@H](C)C/C=C/C(C)=C/C(=O)OC(C)C` was run?
A: Its value is 1.04% (inactive).

Q: `COCC(C)N(C(=O)CCl)c1c(C)csc1C` (stereo not given) was tested. Which “activation” value did it give?
A: The value was -0.916% (inactive).

Q: Which “activation” value does the source give for `Nc1nc(N)nc(N)n1` here?
A: The value was 0.244% (inactive).

Q: For `N#C/C(N)=C(/N)C#N`, which “activation” value is on record?
A: The value was -0.904% (inactive).

Q: With `Clc1cccc(SC2CCNCC2)n1` as the molecule, how does the “activation” value read?
A: The value was -0.211% [at 42.5 µM] (inactive).

Q: Which “activation” value does the source give for `II` here?
A: Its value is 0.927% (inactive).

Q: `C=CCC1([C@H](C)CCC)C(=O)NC(=O)NC1=O` was tested. Which “activation” value did it give?
A: The value was 0.0709% (inactive).

Q: `C#CCOC(C(=O)OCCN(C)C)(c1ccccc1)c1ccccc1` was tested. Which “activation” value did it give?
A: The value was -5% [at 42.5 µM] (inactive).

Q: `CCN(C)N=O` was tested. Which “activation” value did it give?
A: Its value is 0% (inactive).

Q: Which “activation” value does the source give for `Cc1ccc(N)cc1C` here?
A: The value was -0.883% (inactive).

Q: For `O=C(CCl)c1ccc(Cl)cc1Cl`, which Potency is on record?
A: Its Potency is “inactive”.

Q: `O=Cc1ccc(Cl)cc1Cl` was tested. Which “activation” value did it give?
A: The value was -0.417% (inactive).

Q: How did the “activation” value turn out when `CN(N=O)c1ccc([N+](=O)[O-])cc1` was run?
A: Its value is -1.03% (inactive).

Q: How did the “activation” value turn out when `CCOP(=S)(OCC)SCn1nnc2ccccc2c1=O` was run?
A: Its value is -2.51% (inactive).

Q: Which “activation” value does the source give for `CCOP(O)OCC` here?
A: The value was 0.565% (inactive).

Q: Which “activation” value does the source give for `BrCC(Br)C1CCC(Br)C(Br)C1` (stereo not given) here?
A: Its value is 20.1% (inactive).

Q: `COc1c(C(C)(C)C)cc([N+](=O)[O-])c(C)c1[N+](=O)[O-]` was tested. Which “activation” value did it give?
A: The value was -0.15% (inactive).

Q: `COC(=O)C(Br)CBr` (stereo not given) was tested. Which “activation” value did it give?
A: The value was 1.33% (inactive).

Q: How did the “activation” value turn out when `O=C(CBr)OCc1ccccc1` was run?
A: Its value is 2.69% (inactive).

Q: For `O=[N+]([O-])c1cc(C(F)(F)F)cc([N+](=O)[O-])c1Cl`, which “activation” value is on record?
A: The value was 6.66% (inactive).

Q: With `CN(C)c1ccc(N(C)C)cc1` as the molecule, how does the “activation” value read?
A: The value was 12.5% (inactive).

Q: For `O=C(Nc1ccccc1)Nc1ccnc(Cl)c1`, which “activation” value is on record?
A: The value was -9.63% (inactive).

Q: With `CCOC(=O)COc1cc(-c2nn(C)c(OC(F)F)c2Cl)c(F)cc1Cl` as the molecule, how does the “activation” value read?
A: Its value is -0.587% (inactive).

Q: For `Sc1ccccc1Cl`, which “activation” value is on record?
A: Its value is -0.594% [at 42.5 µM] (inactive).

Q: `Cc1ccccc1C(=O)Nc1cccc(OC(C)C)c1` was tested. Which “activation” value did it give?
A: Its value is 0.115% (inactive).

Q: How did the “activation” value turn out when `C=COC(C)=O` was run?
A: The value was -1.47% (inactive).

Q: With `CCOc1ccc(C(C)(C)COCc2cccc(Oc3ccccc3)c2)cc1` as the molecule, how does the “activation” value read?
A: Its value is 2.51% (inactive).
